Shown are actives, neighbours in structure and some others; about 5% of the full set was active somewhere.
PREPL inhibitor: inhibitors of human prolyl oligopeptidase-like enzyme PREPL; inhibition, % at 5.96 µM; Q4J6C6; AID 2751; 320,000 compounds, 0.68% hits; recombinant PREPL, fluorescence polarization activity-based probe; in the data active = inhibition above about 43%
AI-2 QS mod: Vibrio harveyi AI-2 quorum sensing modulation | Vibrio harveyi JMH597 AI-2 luminescence/OD600 ratio, 9 h; active compounds read low; strain lacks LuxN and CqsS sensors; 0 = neutral-control median | activity change, % at 7.5 µM | 300,000 compounds, 0.4% hits | AID 2094; in the data active = activity change below about -75%, passing the limit was not always enough; inconclusive = no clear call, values can overlap the other calls;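 note: luminescence divided by OD600 gain over 9 h not by final OD600 alone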
CHT allo act: allosterically activates the human high affinity choline transporter | Q9GZV3 | CHT-expressing cells, membrane potential dye, choline EC20; active compounds read high; LV-AA mutant CHT in HEK293 cells | B-score at 10 µM | 310,000 compounds, 0.49% hits | AID 488977;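 active = initial fluorescence not abnormally high and integrated response B-score, plate-corrected, over 3 SD above library mean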
CHT inh: inhibits the human high affinity choline transporter | 310,000 compounds, 0.86% hits | B-score at 10 µM | CHT-expressing cells, membrane potential dye, choline response; active compounds read low | Q9GZV3;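 active = B-score over 3 SD under the library average, and starting fluorescence ratio not unusually high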;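 note: choline stimulus applied at its EC90 after an EC20 pre-addition; B-score computed on integrated fluorescence ratio after choline addition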
ALR H2O2 inh: human ALR oxidase inhibition via reduced H2O2 | inhibition, % (no concentration beside the values) | purified ALR, DTT oxidation, H2O2 HRP-luminol luminescence | 290,000 compounds, 3.8% hits;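 active = mean replicate inhibition above about 79%, with every replicate also reaching it, limit read from the data; inconclusive = only one of the two criteria met; inactive = mean below limit and not every replicate reaching it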
A number is an active result; 0 = inactive; ? = inconclusive; - = no result given.

SMILES	PREPL inhibitor	AI-2 QS mod	CHT allo act	CHT inh	ALR H2O2 inh
COc1cc(C(=O)Nc2ccccc2N2CCOCC2)ccc1OCC(=O)N1CCOCC1	0	-	0	0	0
COc1ccc(CC(=O)NCc2n[nH]c(=S)n2-c2cccc(Cl)c2)cc1	0	0	0	0	0
Cc1cccc(C)c1Nc1c(-c2ccccn2)nc2ccccn12	0	0	0	0	94
O=C(Nc1ccncc1)C1CCN(S(=O)(=O)c2ccc(Cl)cc2)CC1	0	0	0	0	0
S=c1[nH]nc(Nc2cccc(Cl)c2)s1	0	0	0	0	99
Cc1cc(NC(=O)c2ccc3c(c2)C(=O)N(Cc2ccccc2)C3=O)no1	0	0	0	0	0
O=C(COC(=O)CSc1ccc([N+](=O)[O-])cc1)NCC1CCCO1 (stereo not given)	-	0	0	0	99.0
CCOC(=O)/C(C#N)=C\c1ccc(O)c(OC)c1	0	0	0	0	99
Cc1ccccc1NS(=O)(=O)c1cc2c(cc1C)N(C)CCO2	0	0	0	0	98.0
CCN(C(=O)C1=COCCO1)c1nc2c(C)cccc2s1	0	0	0	0	0
Cn1c(Cc2ccccc2)nnc1SCC(=O)Nc1cccc(S(=O)(=O)NC2=NCCCCC2)c1	0	0	0	0	0
Oc1c(C(c2cccs2)N2CCN(c3ccccc3)CC2)sc2ncnn12 (stereo not given)	0	0	0	0	97
Cc1ccsc1-c1nc(CSCC(=O)NCc2ccc3c(c2)OCO3)c(C)o1	0	0	0	0	99
Cc1cc(C)cc(NC(=O)CSc2nc3nc(C)cc(C)c3c(=O)[nH]2)c1	0	-	-	-	99
Cc1cccc2c3c([nH]c12)CCN(C)C3	0	0	0	-5.8	0
O=C(OCC(=O)N1CCOCC1)c1cc2ccccc2oc1=O	0	-	-	-	0
CCc1cc2c(=O)n(Cc3ccco3)c(SCc3c(C)noc3C)nc2s1	0	0	0	0	99
CCn1c(CN2c3ccccc3Sc3ccccc32)n[nH]c1=S	0	0	0	0	97.7
CCc1c(C)nc2c(C#N)c[nH]n2c1=O	0	0	0	0	98
Cc1cccc(C(=O)Nc2onc(C)c2C#N)c1	0	0	0	0	96.4
O=C(NC1CCCCC1)c1cccc(OCc2ccccc2)c1	0	0	0	0	0
Cc1ccc(NC2CCCN(C(=O)c3c(C)noc3C)C2)cc1C (stereo not given)	0	0	0	0	95.4
COC(=O)CC1C(=O)NCCN1C(=O)c1ccc([N+](=O)[O-])cc1 (stereo not given)	0	0	0	0	0
CN(C)c1ccc(NC(N)=S)cc1	0	0	0	0	99
Cc1nn(-c2ccccc2)c(Cl)c1/C=N/Nc1ccc(Cl)c(C(=O)O)c1	0	0	0	0	96
SMILES	PREPL inhibitor	AI-2 QS mod	CHT allo act	CHT inh	ALR H2O2 inh
CC1=Nc2ccccc2/C1=C/c1sc(=O)n(CC(=O)N2CCCC2)c1O	0	0	0	0	0
COc1ccc(-c2noc(CN3CCN(c4ccccc4F)CC3)n2)cc1OC	0	0	0	0	100
O=C(O)c1cc2ccccc2cc1Nc1ccccc1	0	0	0	0	99
Cc1cc(OCCn2nc(C(=O)O)c3ccccc3c2=O)ccc1C(C)C	-	0	-	-	-
Cn1nnnc1SCC(=O)N1CCN(S(=O)(=O)c2ccccc2)CC1	0	0	0	0	0
COc1cc(O)c(C(CCN2CCCC(C)C2)c2ccc(N(C)C)cc2)c(OC)c1 (stereo not given)	0	0	0	0	98.5
N#CCC(=O)Nc1sc2c(c1C(N)=O)CCCC2	0	0	0	0	90
FC(F)(F)c1cnc(-c2cnc(-c3cccnc3)nc2)c(Cl)c1	0	0	0	0	0
C=CCn1c(SCc2nc3sc(C(=O)O)c(C)c3c(=O)[nH]2)nnc1-c1ccc(C(C)(C)C)cc1	0	0	0	0	98
Nc1nonc1N/N=C/c1c(O)ccc2ccccc12	0	0	0	0	0
C=CCOc1ccc(C=Nc2ccc(Cl)cc2)c(O)c1	0	0	0	0	0
C/C(=N\N(Cc1ccccc1)c1ccccc1)c1ccncc1	0	0	0	0	99
Nn1c(Cc2cccc3ccccc23)nnc1SCc1ccccc1Cl	0	0	0	0	87
CCOC(=O)N1CCN(C(=O)c2nn(C)c3c2CSc2ccccc2-3)CC1	0	0	0	0	0
CC1CC(C)CN(C(=O)CNC(=O)c2ccc3ccccc3c2)C1 (stereo not given)	0	0	0	0	0
Cc1cc(SCC(=O)Nc2ccc(O)cc2)n2nc(C)c(-c3ccccc3)c2n1	0	0	0	0	99
Cc1cc2c(cc1S(=O)(=O)NC1CCCCC1C)OCC(=O)N2 (stereo not given)	0	0	0	0	0
Cc1cc(OCC(=O)OCC(=O)N2c3ccccc3NC(=O)C2(C)C)ccc1Cl	0	-	-	-	-
O=C(CCN1CCN(c2ccccc2)CC1)Nc1ccccc1	0	0	0	0	0
Cc1ccc(C(=O)NNC(=O)c2ccccc2O)cc1S(=O)(=O)N1CCCCC1	0	0	0	0	0
CCN1CCCc2cc(CN(CCN3CCOCC3)C(=S)Nc3ccc(OC)cc3)ccc21	0	0	0	0	99.3
Oc1ccc(-c2nc3ccccc3s2)cc1	0	0	0	0	90
CN(CC(=O)Nc1ccc(Cl)c(C(F)(F)F)c1)C(=O)C1(c2ccccc2)CC1	0	0	0	0	-
O=C(Nc1cccc(-c2ccc(N3CCCCC3)nn2)c1)C(F)(F)F	0	0	0	0	91.6
C/C(CC(=O)Nc1ccc2ccccc2c1)=N\NC(=O)c1ccc(O)c(O)c1	0	0	0	0	99
SMILES	PREPL inhibitor	AI-2 QS mod	CHT allo act	CHT inh	ALR H2O2 inh
CN(C)c1ccc(NC(=O)CSc2nc3c(c(=O)[nH]2)CCCC3)cc1	0	0	0	0	96
CC1(C)Cc2ccccc2C(Nn2cnnc2)=N1	0	0	0	0	0
Cc1ccc(Nc2c(-c3ccccn3)nc3cccc(C)n23)cc1	0	-80	0	0	99
CCC(=O)NC(C)C(c1cccs1)N1CCN(c2ccccc2)CC1 (stereo not given)	0	0	0	0	98.9
Nc1nonc1C(=O)NCCN=Cc1cc(Cc2ccccc2)cc(Br)c1O	0	-149.1	0	0	0
COc1ccc(C2NC(=O)CS2)cc1OC (stereo not given)	0	0	0	0	98
CN(CC(=O)Nc1ccccc1Cl)C(=O)COC(=O)CN1C(=O)NC2(CCCC2)C1=O	0	0	0	0	0

Bioassay records as filed in PubChem.
